Test results reported in PubChem BioAssay AID1159580 (chemical genetic matrix, 2015).
The whole screen tested about 5,500 compounds, of which about 2,000 (36%) were called active. Another 18% or so got no clear call; they are omitted. Rule as the data show it: active = normalized growth mostly below about 0.91 (no sharp cut-off); inconclusive = no clear call, values can overlap the other calls; inactive = mostly above about 0.92. The list shows a part of the results.

Test: chemical genetic growth profiling, strain panel (AID 1159580);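 also: tested at 20 µM; growth read once vehicle control cultures reached saturation at 30 °C; 1 = growth at the plate median or of vehicle wells; lower values mean less growth of the strain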
Details: growth OD
[1] = S. cerevisiae deletion strains, locus YAL040C, strain CLN3, stronger effect = lower value
[2] = S. cerevisiae deletion strains, locus YCL061C, strain MRC1 (second series), stronger effect = lower value
[3] = S. cerevisiae deletion strains, locus YDR363W, strain ESC2, stronger effect = lower value
[4] = S. cerevisiae deletion strains, locus YER002W, strain NOP16, stronger effect = lower value
[5] = S. cerevisiae deletion strains, locus YGR078C, strain PAC10, stronger effect = lower value
[6] = S. cerevisiae deletion strains, locus YJR075W, strain HOC1, stronger effect = lower value
[7] = S. cerevisiae deletion strains, locus YMR307W, strain GAS1, stronger effect = lower value
[8] = S. cerevisiae deletion strains, locus YNL128W, strain TEP1, stronger effect = lower value
[9] = S. cerevisiae deletion strains, locus YNL153C, strain GIM3, stronger effect = lower value
[10] = S. cerevisiae deletion strains, locus YNL175C, strain NOP13, stronger effect = lower value
[11] = S. cerevisiae deletion strains, locus YNL197C, strain WHI3, stronger effect = lower value
[12] = S. cerevisiae deletion strains, locus YNL224C, strain SQS1, stronger effect = lower value
[13] = S. cerevisiae deletion strains, locus YOR083W, strain WHI5 (second series), stronger effect = lower value
[14] = S. cerevisiae deletion strains, locus YPL055C, strain LGE1, stronger effect = lower value
[15] = S. cerevisiae deletion strains, locus YPL241C, strain CIN2, stronger effect = lower value
[16] = S. cerevisiae deletion strains, locus YMR263W, strain SAP30, stronger effect = lower value
[17] = S. cerevisiae deletion strains, locus YHR030C, strain SLT2, stronger effect = lower value
[18] = S. cerevisiae deletion strains, locus YJL095W, strain BCK1, stronger effect = lower value

Measured: normalized growth

O=C(O)CNC(=O)C(CS)Cc1ccccc1 (stereo not given)
inactive: S. cerevisiae deletion strains, locus YAL013W, strain DEP1, stronger effect = lower value 1.01 | [1] 1.05 | [2] 1 | [3] 1.01 | [4] 0.994 | [5] 1.01 | [6] 0.996 | [7] 1 | [8] 1.02 | [9] 1.07 | [10] 1.01 | [11] 0.967 | [12] 1 | S. cerevisiae deletion strains, locus YNL322C, strain KRE1, stronger effect = lower value 0.995 | [13] 1.04 | [14] 1.01 | [15] 1.01

CC(=O)SC1CC2=CC(=O)CC[C@]2(C)C2CC[C@@]3(C)C(CC[C@@]34CCC(=O)O4)C12 (stereo not given in full)
inactive: [1] 0.996 | [2] 1 | S. cerevisiae deletion strains, locus YDR150W, strain NUM1, stronger effect = lower value 1.01 | [3] 1 | [4] 0.982 | [5] 1.01 | S. cerevisiae deletion strains, locus YGR229C, strain SMI1, stronger effect = lower value 1.01 | [6] 1.01 | [16] 0.99 | [7] 1.03 | [8] 0.986 | [10] 1.01 | [11] 0.999 | [12] 1 | [13] 1.01 | [15] 1.01

CC(=O)O[C@@H]1CC2C(C)(C)C(=O)[C@@H]3O[C@@H]3[C@]2(C)C2CC[C@]3(C)C(=CC(=O)O[C@H]3c3ccoc3)[C@@]21C (stereo not given in full)
inactive: S. cerevisiae deletion strains, locus YBR021W, strain FUR4, stronger effect = lower value 0.995 | S. cerevisiae deletion strains, locus YBR229C, strain ROT2, stronger effect = lower value 0.94 | S. cerevisiae deletion strains, locus YCL029C, strain bik1, stronger effect = lower value 0.967 | S. cerevisiae deletion strains, locus YDL035C, strain GPR1, stronger effect = lower value 0.958 | S. cerevisiae deletion strains, locus YDL074C, strain BRE1, stronger effect = lower value 0.989 | S. cerevisiae deletion strains, locus YDL101C, strain DUN1, stronger effect = lower value 0.994 | S. cerevisiae deletion strains, locus YDL134C, strain PPH21, stronger effect = lower value 0.988 | S. cerevisiae deletion strains, locus YDL185W, strain tfp1, stronger effect = lower value 0.964 | S. cerevisiae deletion strains, locus YDL192W, strain arf1, stronger effect = lower value 0.976 | S. cerevisiae deletion strains, locus YDR101C, strain arx1, stronger effect = lower value 0.975 | S. cerevisiae deletion strains, locus YDR162C, strain NBP2, stronger effect = lower value 0.98 | S. cerevisiae deletion strains, locus YDR318W, strain mcm21, stronger effect = lower value 0.995 | S. cerevisiae deletion strains, locus YDR388W, stronger effect = lower value 0.999 | S. cerevisiae deletion strains, locus YDR502C, strain sam2, stronger effect = lower value 1.01 | S. cerevisiae deletion strains, locus YEL061C, strain CIN8, stronger effect = lower value 0.979 | S. cerevisiae deletion strains, locus YER110C, stronger effect = lower value 0.975 | S. cerevisiae deletion strains, locus YER155C, strain BEM2, stronger effect = lower value 0.998 | S. cerevisiae deletion strains, locus YER167W, strain BCK2, stronger effect = lower value 0.981 | S. cerevisiae deletion strains, locus YGL078C, strain dbp3, stronger effect = lower value 1.01 | S. cerevisiae deletion strains, locus YGL086W, strain mad1, stronger effect = lower value 0.99 | S. cerevisiae deletion strains, locus YGL248W, strain PDE1, stronger effect = lower value 1.01 | [5] 1.01 | S. cerevisiae deletion strains, locus YGR135W, strain pre9, stronger effect = lower value 1.07 | S. cerevisiae deletion strains, locus YGR252W, strain gcn5, stronger effect = lower value 0.997 | [17] 0.989 | S. cerevisiae deletion strains, locus YHR079C, strain IRE1 (second series), stronger effect = lower value 0.985 | S. cerevisiae deletion strains, locus YHR094C, strain hxt1, stronger effect = lower value 0.981 | S. cerevisiae deletion strains, locus YHR129C, strain ARP1, stronger effect = lower value 0.988 | S. cerevisiae deletion strains, locus YHR200W, strain rpn10, stronger effect = lower value 0.985 | S. cerevisiae deletion strains, locus YIL066C, strain RNR3, stronger effect = lower value 0.948 | S. cerevisiae deletion strains, locus YIL073C, strain SPO22, stronger effect = lower value 0.956 | S. cerevisiae deletion strains, locus YIL125W, strain kgd1, stronger effect = lower value 0.987 | S. cerevisiae deletion strains, locus YIR030C, strain dcg1, stronger effect = lower value 0.99 | [18] 1.04 | S. cerevisiae deletion strains, locus YJL134W, strain LCB3, stronger effect = lower value 0.982 | S. cerevisiae deletion strains, locus YJL168C, strain set2, stronger effect = lower value 0.996 | S. cerevisiae deletion strains, locus YJL187C, strain SWE1 (second series), stronger effect = lower value 1.01 | S. cerevisiae deletion strains, locus YJR043C, strain POL32, stronger effect = lower value 0.96 | [6] 1 | S. cerevisiae deletion strains, locus YKL009W, strain mrt4, stronger effect = lower value 0.976 | S. cerevisiae deletion strains, locus YKL068W, stronger effect = lower value 0.986 | S. cerevisiae deletion strains, locus YKL085W, strain MDH1 (second series), stronger effect = lower value 0.996 | S. cerevisiae deletion strains, locus YKL085W, strain MDH1, stronger effect = lower value 0.996 | S. cerevisiae deletion strains, locus YKR001C, strain vps1, stronger effect = lower value 0.971 | S. cerevisiae deletion strains, locus YLR039C, strain RIC1, stronger effect = lower value 0.99 | S. cerevisiae deletion strains, locus YLR058C, strain SHM2, stronger effect = lower value 0.974 | S. cerevisiae deletion strains, locus YLR102C, strain apc9, stronger effect = lower value 0.981 | S. cerevisiae deletion strains, locus YLR262C, strain YPT6, stronger effect = lower value 0.963 | S. cerevisiae deletion strains, locus YLR268W, strain sec22, stronger effect = lower value 0.948 | S. cerevisiae deletion strains, locus YLR330W, strain CHS5, stronger effect = lower value 0.988 | S. cerevisiae deletion strains, locus YLR371W, strain rom2, stronger effect = lower value 0.979 | S. cerevisiae deletion strains, locus YLR418C, strain cdc73, stronger effect = lower value 0.993 | S. cerevisiae deletion strains, locus YML016C, strain PPZ1, stronger effect = lower value 0.972 | S. cerevisiae deletion strains, locus YML032C, strain rad52, stronger effect = lower value 0.962 | S. cerevisiae deletion strains, locus YML124C, strain tub3, stronger effect = lower value 0.991 | S. cerevisiae deletion strains, locus YMR078C, strain ctf18, stronger effect = lower value 0.993 | S. cerevisiae deletion strains, locus YMR223W, strain ubp8, stronger effect = lower value 1 | [16] 1.01 | [7] 0.999 | S. cerevisiae deletion strains, locus YNL067W, strain RPL9B, stronger effect = lower value 1.03 | [8] 0.948 | [9] 1.02 | S. cerevisiae deletion strains, locus YNL233W, strain BNI4, stronger effect = lower value 1.03 | S. cerevisiae deletion strains, locus YNL250W, strain rad50, stronger effect = lower value 1.01 | S. cerevisiae deletion strains, locus YNL271C, strain bni1, stronger effect = lower value 0.999 | S. cerevisiae deletion strains, locus YNL298W, strain CLA4, stronger effect = lower value 0.995 | S. cerevisiae deletion strains, locus YNL307C, strain MCK1, stronger effect = lower value 0.987 | S. cerevisiae deletion strains, locus YNR052C, strain pop2, stronger effect = lower value 1.04 | S. cerevisiae deletion strains, locus YOL012C, strain htz1 0.875 | S. cerevisiae deletion strains, locus YOL147C, strain pex11, stronger effect = lower value 0.993 | S. cerevisiae deletion strains, locus YOR061W, strain CKA2, stronger effect = lower value 0.936 | S. cerevisiae deletion strains, locus YOR069W, strain VPS5, stronger effect = lower value 0.995 | S. cerevisiae deletion strains, locus YOR136W, strain idh2, stronger effect = lower value 0.99 | S. cerevisiae deletion strains, locus YOR144C, strain elg1, stronger effect = lower value 0.988 | S. cerevisiae deletion strains, locus YOR184W, strain ser1, stronger effect = lower value 0.963 | S. cerevisiae deletion strains, locus YOR316C, strain cot1, stronger effect = lower value 0.986 | S. cerevisiae deletion strains, locus YPR119W, strain clb2, stronger effect = lower value 0.993 | S. cerevisiae deletion strains, locus YPR141C, strain kar3, stronger effect = lower value 0.989 | S. cerevisiae deletion strains, locus YPR163C, strain tif3, stronger effect = lower value 0.982 | S. cerevisiae deletion strains, locus YPR167C, strain met16, stronger effect = lower value 0.999 | S. cerevisiae deletion strains, strain wtn01, stronger effect = lower value 0.96 | S. cerevisiae strains, strain wild type, stronger effect = lower value 0.973

CC(=O)[C@H]1CC[C@H]2[C@@H]3CC[C@H]4C[C@H](O)CC[C@]4(C)[C@H]3C(=O)C[C@]12C
inactive: [1] 0.999 | [2] 0.995 | [3] 0.983 | [4] 0.993 | [5] 0.994 | [16] 1 | [7] 0.981 | [10] 0.974 | [11] 0.994 | [12] 1.01 | [13] 0.997 | [14] 0.947

C[C@]12CCC3C(CC[C@H]4C[C@H](O)CC[C@]34C)C1CCC2=O (stereo not given in full)
active: [17] 0.63 | S. cerevisiae deletion strains, locus YHR079C, strain IRE1, stronger effect = lower value 0.831 | [18] 0.736 | S. cerevisiae deletion strains, locus YJR066W, strain TOR1, stronger effect = lower value 0.815
inactive: S. cerevisiae deletion strains, locus YLR113W, strain HOG1, stronger effect = lower value 0.912 | S. cerevisiae deletion strains, locus YNL183C, strain NPR1, stronger effect = lower value 0.837 | S. cerevisiae deletion strains, locus YOR231W, strain MKK1, stronger effect = lower value 0.861 | S. cerevisiae deletion strains, locus YPL256C, strain CLN2, stronger effect = lower value 0.853
